Inconclusive results are not listed. Values without a mark were called inactive. Activity calls are given as the source filed them. The call rests on the fitted dose curve; in most records, active means well fitted inhibition curve with a large enough effect; inconclusive means small, poorly fitted or top-dose-only effect; inactive means no such curve, though single readings can be large or run the other way.
assay: qHTS Screen of the MIPE 4.0 Collection Against Ewings Sarcoma (RDES) (AID 1259252); settings: RD-ES Ewing sarcoma viability, CellTiter-Glo, 48 h; series mostly up to 45.8 µM; viability (percent of control): at the top concentration; further: nearly all actives have a fitted effect of over 35% in size;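 on viability (percent of control): 100% = DMSO-treated cells and 0% = medium-only wells without cells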
Text: There is a large unmet medical need for treatments for Ewing sarcoma, a pediatric sarcoma. We sought to identify compounds that inhibited Ewing sarcoma cells in vitro with the goal to then test promising drugs in two drug combinations in vitro to look for synergistic drug combinations. Promising combinations would then proceed to additional validation, including in vivo testing.
Using the NCATS developed oncology compound library called the Mechanism of Interrogation Plate (MIPE), four Ewing sarcoma cell lines were evaluated (TC32, TC71, RDES, EW8). Compounds, in a 12-point titration series, were incubated with cells for 48 hours and the read out was cell viability (CellTiter-Glo from Promega). These initial experiments were used to select appropriate concentrations of each single agent for subsequent two-drug matrix combinations such that the concentrations in the matrices would span both activity and non-activity.
Cells, in the log phase of growth, were seeded in 5 uL of RPMI plus 5% FBS, […] L-glutamine, 100 U/ml penicillin and 100 ug/ml streptomycin into 1536-well solid-bottom white tissue culture treated Greiner Bio One Plates (789173-F) using a MultiDrop Combi (Thermofisher Scientific) dispenser and a small sterile cassette. One column was media alone to be used as a :"no cells" control. The plates were then covered with sterilized stainless steel gasketed lids from Kalypsys. After allowing cells to attach for 4 hours, 23 nL of test compound or control (negative control DMSO and positive control 9.2 uM Bortezomib-final) were added from a 1536-well polypropylene compound source plate to each well using a 1536 head pin tool from Kalypsys. Cells were then incubated for 48 hours at 37C, 95% relative humidity and 5% CO2. After 48 hours, plates were removed from the incubator and 3 uL of CellTiter-Glo (Promega) was added using an Aurora Flying Reagent Dispenser Bioraptor. Plates were incubated at room temperature for 10 minutes prior to reading the luminescence on the Viewlux (PerkinElmer). The relative luciferase units are used to calculate the percent activity using the activity of DMSO in the cells and no cells columns for normalization of no inhibition and full inhibition respectively.
Potency means the concentration at half of the fitted maximal effect.

Row | Structure (SMILES) | Potency | viability (percent of control)
1 | CC(C)C[C@@H](N)[C@H](O)C(=O)N[C@H](C(=O)N[C@H](C(=O)N[C@@H](CC(=O)O)C(=O)O)C(C)C)C(C)C | 20.9 µM (active) | –
2 | COc1c(C)c2c(c(O)c1CC=C(C)CCC(=O)O)C(=O)OC2 | 3.72 µM (active) | –
3 | CCOC(=O)[C@H]1O[C@H]1C(=O)N[C@@H](CC(C)C)C(=O)NCCC(C)C | – | 124%
4 | CCCCN(CCCC)CC(O)c1cc(Cl)cc2c1-c1ccc(Cl)cc1C2=Cc1ccc(Cl)cc1 (stereo not given) | – | 97.7%
5 | COc1nc(C)cnc1NS(=O)(=O)c1cccnc1-c1ccc(-c2nnco2)cc1 | – | 125%
6 | CCc1cc(-c2n[nH]c(C)c2-c2ccc3c(c2)OCCO3)c(O)cc1O | 9.35 µM (active) | –
7 | CCc1cccc(CC)c1NC(=O)N1Cc2[nH]nc(NC(=O)c3ccc(N4CCN(C)CC4)cc3)c2C1 | 5.9 µM (active) | –
8 | N#CC(c1ccnc(NCCc2cccnc2)n1)c1nc2ccccc2s1 (stereo not given) | 23.5 µM (active) | –
9 | CC=C(C(=CC)c1ccc(O)cc1)c1ccc(O)cc1 | 20.9 µM (active) | –
10 | CNc1nc(-c2ccc3c(N)n[nH]c3c2)cc(N2C[C@@H](C(=O)NC3CCCCC3)CC[C@@H]2C)n1 | 6.62 µM (active) | –
11 | CC(=O)Nc1cccc(-n2c(=O)n(C3CC3)c(=O)c3c(Nc4ccc(I)cc4F)n(C)c(=O)c(C)c32)c1 | 20.9 µM (active) | –
12 | CCCCCOC(=O)Nc1nc(=O)n([C@@H]2O[C@H](C)[C@@H](O)C2O)cc1F (stereo not given in full) | – | 105%
13 | CN(C)CCOc1ccc(C(=C(CCCl)c2ccccc2)c2ccccc2)cc1 | 1.66 µM (active) | –
14 | Cc1ccc(NC(=O)Nc2cc(C(F)(F)F)ccc2F)cc1Nc1ccc2c(c1)NC(=O)C2=Cc1ccc[nH]1 | 23.5 µM (active) | –
15 | CCCCn1c(=O)n(Cc2ccccc2F)c(=O)c2[nH]c(Cc3ccc(NC(C)=O)cc3)nc21 | – | 100%
16 | CCC(=O)OCC(=O)[C@@]1(OC(=O)CC)[C@@H](C)C[C@@H]2[C@H]3CCC4=CC(=O)C=C[C@]4(C)[C@@]3(F)[C@@H](O)C[C@@]21C | – | 101%
17 | N#CC(=C1Nc2ccccc2S1)c1ccnc(OCc2ccc(CN3CCOCC3)cc2)n1 | 7.43 µM (active) | –
18 | CN(CC=CC#CC(C)(C)C)Cc1cccc2ccccc12 | – | 97.5%
19 | Nc1nc(Cl)nc2c1ncn2[C@@H]1O[C@H](CO)[C@@H](O)[C@H]1F | – | 8.53%
20 | CN1CC(=O)NC1=NC(=O)Nc1cccc(Cl)c1 | – | 112%

Row | Structure (SMILES) | Potency | viability (percent of control)
21 | c1cc(OCCN2CCCCC2)cc(-c2n[nH]c3ccc(-c4ncn[nH]4)cc23)c1 | 10.5 µM (active) | –
22 | Nc1[nH]nc2nnc(-c3c(-c4ccccc4)nn4ccccc34)cc12 | 5.9 µM (active) | –
23 | Cc1ccc(S(=O)(=O)OCC(=O)Nc2ccc(C(=O)O)c(O)c2)cc1 | 11.8 µM (active) | –
24 | CC[C@H](NC(=O)[C@H](C)NC)C(=O)N1C[C@@H](O)C[C@H]1Cc1c(-c2[nH]c3cc(F)ccc3c2C[C@H]2C[C@H](O)CN2C(=O)[C@H](CC)NC(=O)[C@H](C)NC)[nH]c2cc(F)ccc12 | – | 122%
25 | C[C@]12CC[C@@H]3c4ccc(O)cc4CC[C@H]3[C@H]1[C@@H](O)[C@@H](O)[C@H]2O | 20.9 µM (active) | –
26 | CN[C@@H](C)[C@H]1[C@H](O)C[C@@]2(C)[C@@H]3CC[C@H]4C(C)(C)[C@@H](NC)CC[C@@]45C[C@@]35CC[C@]12C | – | 98.9%
27 | Cc1ccc(NC(=O)c2cccc(N(C)C)c2)cc1NC(=O)c1ccc(O)cc1 | 0.118 µM (active) | –
28 | NS(=O)(=O)c1cc(Cl)c(Cl)c(S(N)(=O)=O)c1 | – | 112%
29 | CO[C@H]1C=CO[C@@]2(C)Oc3c(C)c(O)c4c(O)c(c(C=NN5CCN(C)CC5)c(O)c4c3C2=O)NC(=O)C(C)=CC=C[C@H](C)[C@H](O)[C@@H](C)[C@@H](O)[C@@H](C)[C@H](OC(C)=O)[C@H]1C | – | 132% [at 15.3 µM]
30 | COc1cc(Nc2nc3ccccc3nc2NS(=O)(=O)c2ccc(NC(=O)c3ccc(C)c(OC)c3)cc2)cc(OC)c1 | 18.7 µM (active) | –
31 | C[C@@H]1[C@H](C)CC[C@]2(C(=O)O)CC[C@]3(C)C(=CC[C@@H]4[C@@]5(C)CC[C@H](O)C(C)(C)[C@H]5CC[C@]43C)[C@@H]12 | 2.7 µM (active) | –
32 | O=S(=O)(NCCNCC=Cc1ccc(Br)cc1)c1cccc2cnccc12 | 2.64 µM (active) | –
33 | C[C@@H](N)c1ccc(C(=O)Nc2ccnc3[nH]ccc23)cc1 | 18.7 µM (active) | –
34 | O=C(Nc1ccccc1)Nc1ccc(-c2ccc(C(=O)[C@H]3CCC[C@H]3C(=O)O)cc2)cc1 | 14.8 µM (active) | –
35 | Cc1nn(Cc2ccccc2Cl)c(C)c1CN(C)CC(O)COc1ccc(Cl)cc1 (stereo not given) | 23.5 µM (active) | –
36 | CC(=O)O[C@]1(C(C)=O)CC[C@H]2[C@@H]3C=C(Cl)C4=CC(=O)[C@@H]5C[C@H]5[C@]4(C)[C@@H]3CC[C@@]21C | 9.35 µM (active) | –
37 | Cc1cc(CS(=O)(=O)c2ccccc2)cc(OCc2ccc(CN3CCC[C@H]3CO)cc2)c1 | 20.9 µM (active) | –
38 | NC(=O)c1noc([C@H](CCCC2CCCCC2)CC(=O)NO)n1 | 8.33 µM (active) | –
39 | COc1ccc(-c2cc3nccn3c(Nc3ncccc3C(N)=O)n2)cc1OC | 14.8 µM (active) | –
40 | CCC(=O)NCC[C@@H]1CCc2ccc3c(c21)CCO3 | – | 116%

Reference: PubChem BioAssay (NCATS)
